Reference: PubChem BioAssay AID938 (National Center for Advancing Translational Sciences (NCATS), 2007)
Where “and” joins values, the source holds several entries; their conditions need not be identical. Identical values can stand only once. Screen size: about 73,000 compounds; about 1,800 (2.5%) were called active. About 13% were inconclusive and are not listed. This is one part of a sample in which actives are shown more often than they occur. Unmarked numbers belong to inactive results. Calls come from the whole dose curve; as a rule, active = well fitted activation curve with a large enough effect; inconclusive = small, poorly fitted or top-dose-only effect; inactive = no such curve, though single readings can be large or run the other way.

Experiment: qHTS Assay for Agonists of the Thyroid Stimulating Hormone Receptor: Activators of Intracellular cAMP Concentrations in Parental HEK 293; note: nearly all actives have a fitted effect of over 55% in size; for activation: % of control where 0% means no effect
Conditions: parental HEK293 CNG cAMP sensor, membrane potential fluorescence; series mostly up to 57.1 µM; activation: at the top concentration
Summary of the method: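 Parental HEK 293 cells stably expressing a cAMP-gated CNG channel were loaded with membrane potential dye containing 100 uM RO 20-1724 for 60 min. Compound added for 30 min; depolarization read as fluorescence intensity at 590 nm.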
Potency is the fitted concentration of half-maximal effect.

| SMILES | activation | Potency |
| --- | --- | --- |
| CN(C(=O)CSc1nnnn1-c1ccccc1)C1CCCCC1 | 20.6% | – |
| Oc1c(Cl)cc(Cl)c(Cl)c1Cc1c(O)c(Cl)cc(Cl)c1Cl | – | 10 µM (active) |
| Cc1cccc(C(=O)O)c1[N+](=O)[O-] | 15% | – |
| COc1ccc(C2C(C#N)=C(N)Oc3n[nH]c(C)c32)cc1CN1CCN(c2ccc(F)cc2)CC1 (stereo not drawn) | -7.97% | – |
| O=C(NC(=O)c1ccc(Cl)c(Cl)c1)OC1CCS(=O)(=O)C1 (stereo not drawn) | 17.7% | – |
| CCc1nc(Nc2ccc3nccnc3c2)c2oc3ccccc3c2n1 | 3.36% | – |
| Cc1cccc(C2c3c(n(C)c(=O)n(C)c3=O)N=C3c4ccccc4C(=O)C32)c1 (stereo not drawn) | -19.4% | – |
| CC1CCCN(Cc2nc3c(c(=O)n(C)c(=O)n3C)n2CC(=O)c2ccccc2)C1 (stereo not drawn) | 14.5% | – |
| Cc1cccc(-n2ncc3c(N4CCc5ccccc54)ncnc32)c1 | 9.9% | – |
| Cc1cc2c(cc1C)NC1=C(N2)O[C@H](c2c[nH]c3ccc(COc4ccccc4)cc23)C1=O | 3.07% [at 11.4 µM] | – |
| O=C(NCc1ccccc1)[C@H]1C[C@@H]1[C@H](NP(=O)(c1ccccc1)c1ccccc1)c1ccccc1 | 21.5% | – |
| CCCOc1ccc2c3c(c(=O)oc2c1OCCC)CCC3 | – | 3.16 µM (active) |
| O=C(CC(Cc1ccccc1)C(=O)O)NCCc1ccc2c(c1)OCO2 (stereo not drawn) | 9.45% | – |
| O=C(O)CSCc1nc2ccccc2s1 | 19.3% | – |
| C=CCc1cccc2cc(C(=O)OCC)c(=O)oc12 | 12.2% | – |
| CCCc1nc2ccccc2c(=O)n1NC(=O)c1c(O)c2ccccc2[nH]c1=O | -13.5% | – |
| C1CCC2OC2C1 (stereo not drawn) | 21.9% | – |
| c1ccc(-c2oc3ncnc(N4CCOCC4)c3c2-c2ccccc2)cc1 | – | 15.8 µM (active) |
| Cc1ccc(-c2nn(CC(C)(C)C)c3ncnc(N)c23)cc1 | -5.59% | – |
| CCc1ccc(NC(=O)CSc2nnc(-c3cnccn3)n2Cc2ccco2)cc1 | 16.3% | – |

| SMILES | activation | Potency |
| --- | --- | --- |
| Cn1nnc(NC(=O)CSc2ncn[nH]2)n1 | 1.91% | – |
| COc1cccc(Cn2c(=O)c(-c3cc(F)cc(F)c3)nc3cnc(OC)nc32)c1 | 15.7% | – |
| COc1ccc(C(C(O)C(=O)c2c[nH]c3ccccc23)N2CCN(c3ccccc3)CC2)cc1 (stereo not drawn) | -26.1% | – |
| Cn1c(/C(C#N)=C2/CCCCCN2)nc2ccccc21 | 8.85% | – |
| N[C@H](C(=O)O)c1ccc(C(=O)O)c(O)c1 | -2.63% | – |
| O=C(NCCc1ccc2c(c1)OCCO2)c1cc2ccccc2o1 | – | 25.1 µM (active) |
| Cc1nc2cnc(N3CCN(C)CC3)nc2n(C[C@H]2CCCO2)c1=O | -4.71% | – |
| Nc1nonc1C(=O)NCCc1ccccc1 | -2.18% | – |
| Cc1noc(C)c1-c1nc(Nc2ccccc2)c2ccccc2n1 | -3.31% | – |
| O=C(c1ccco1)N1CCN(C(=O)C2c3ccccc3Oc3ccccc32)CC1 | 14.5% | – |
| O=C(O)CCCCC(=O)O | -7.63% | – |
| Cc1noc(C)c1CSc1nc2cc(S(=O)(=O)N3CCOCC3)ccc2o1 | 0.104% | – |
| Cc1cc(/C=N/n2cnnc2)c(C)n1-c1ccc2ncccc2c1 | – | 3.98 µM (active) |
| Cc1ccccc1NC(=O)CNc1ccccc1N1CCCCC1 | -20.4% | – |
| O=C1OCCC=C1[C@@H](O)CCc1ccccc1 | -4.2% [at 11.4 µM] | – |
| CCOc1cccc(-c2nnc3sc(COc4ccc(OC)cc4)nn23)c1 | – | 31.6 µM (active) |
| O=C(Nc1c(-c2ccccc2)nc2c(Br)cc(Br)cn12)c1ccco1 | – | 20 µM (active) |
| CC1(C)CC(=O)C=C(NCCCNC2CCCCC2)C1 | 11.9% | – |
| O=C(CSc1nnc(-c2cnccn2)n1Cc1ccco1)c1ccc(Cl)c(Cl)c1 | – | 25.1 µM (active) |
| CC(C)CN1CCc2nc(-c3ccccc3)c3c(c2C1)COC(C)C3 (stereo not drawn) | -2.08% [at 11.4 µM] | – |

| SMILES | activation | Potency |
| --- | --- | --- |
| c1ccc(CSc2nnc(-c3ccco3)c(-c3ccco3)n2)cc1 | 17.4% | – |
| CC(=O)N1[C@H](C)C=C[C@]1(Cc1ccccc1)C(=O)NCc1ccccn1 | 7.85% | – |
| CCCCOC(=O)NCN1C(=O)C2C3C=CC(C3)C2C1=O (stereo not drawn) | 2.49% | – |
| COc1cccc(Cn2c(=O)c(C)nc3cnc(Oc4ccccc4)nc32)c1 | – | 12.6 µM (active) |
| CCOc1cc(/C=N/O)cc(Br)c1OC | 15% [at 11.4 µM] | – |
| COC(=O)c1c(NC(=O)CSc2nc3c(c(=O)n(C)c(=O)n3C)n2C(C)C)sc(C)c1C | 5.47% | – |
| O=C1C[C@@H](O)[C@@H](O)[C@H]2[C@@H]3C(=O)N(Cc4ccc5c(c4)OCO5)C(=O)[C@@H]3CC[C@H]12 | 0.478% [at 11.4 µM] and -2.17% [at 11.4 µM] | – |
| CCOC(=O)NCc1ccc2c(c1)OCO2 | 0.501% | – |
| COc1cccc(C(=O)Nc2c3c(nn2-c2cccc(C)c2C)CS(=O)(=O)C3)c1OC | 17.4% | – |
| CCOC(=O)CSc1nnc(-c2cccc(Br)c2)o1 | 14.3% | – |
| O=C(OCC(COC(=O)c1ccccc1)(COC(=O)c1ccccc1)COC(=O)c1ccccc1)c1ccccc1 | 20% | – |
| Cc1cc(C)c(C#N)c(SCc2ccc3c(c2)OCO3)n1 | – | 20 µM (active) |
| CCOC(=O)C1CCN(c2ncnc3c2oc2ccc(Br)cc23)CC1 | – | 25.1 µM (active) |
| COCCn1c(-c2ccc(OC)c(OC)c2)nc2ccccc21 | 10.2% | – |
| CCOC(=O)N1CCN(C(=O)C2CCN(c3ncnc4c3sc3cccc(F)c34)CC2)CC1 | 22.3% | – |
| CCn1cc(C(=O)NCc2ccc3c(c2)OCO3)c2cc(OC)c(OC)cc2c1=O | -7.17% | – |
| CC(C)[C@H](CO)Nc1nc(Nc2cc(N)cc(Cl)c2)c2ncn(C(C)C)c2n1 | -33.1% | – |
| O=C(CSc1nnc(-c2ccco2)n1CC1CCCO1)c1ccccc1 (stereo not drawn) | 6.36% | – |
